# TDP1 block: blocks human tyrosyl-DNA phosphodiesterase 1; AID 485290; recombinant TDP1, AlphaScreen DNA substrate cleavage; Potency, µM (titrated, usually from 130 µM), inactives show at the top dose activity change, negative = inhibition, usual class: inhibitors; actives 0.28% (n = 350,000); Q9NUW8; further: potency means the concentration at half of the fitted maximal effect; nearly all actives have a fitted effect of over 40% in size
# Target sequence (Q9NUW8 whole entry, looked up): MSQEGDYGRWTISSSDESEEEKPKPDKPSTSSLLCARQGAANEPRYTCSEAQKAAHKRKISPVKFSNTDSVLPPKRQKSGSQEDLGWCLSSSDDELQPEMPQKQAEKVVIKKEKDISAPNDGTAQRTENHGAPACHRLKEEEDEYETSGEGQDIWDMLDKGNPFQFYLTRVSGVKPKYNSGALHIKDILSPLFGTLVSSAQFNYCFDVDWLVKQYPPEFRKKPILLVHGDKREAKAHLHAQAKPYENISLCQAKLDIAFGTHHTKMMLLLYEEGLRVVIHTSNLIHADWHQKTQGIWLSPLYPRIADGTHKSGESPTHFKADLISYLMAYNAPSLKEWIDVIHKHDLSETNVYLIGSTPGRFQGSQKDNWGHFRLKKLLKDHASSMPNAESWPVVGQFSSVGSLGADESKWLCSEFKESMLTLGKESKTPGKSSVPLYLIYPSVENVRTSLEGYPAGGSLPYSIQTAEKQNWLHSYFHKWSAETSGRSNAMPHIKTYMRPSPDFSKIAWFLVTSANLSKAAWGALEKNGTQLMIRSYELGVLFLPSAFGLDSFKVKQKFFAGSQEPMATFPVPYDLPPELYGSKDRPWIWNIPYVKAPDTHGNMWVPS
#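 Recombinant human Tdp1 (E. coli-expressed, 1 nM final) preincubated with compounds 15 min at room temperature, then 5'-biotin/3'-phosphotyrosine-FITC DNA substrate (15 nM final) added for 5 min. AlphaScreen beads (10 ug/ml final) added 10 min; cleavage lowers signal.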
# DT40 TDP1 no CPT: qHTS for Inhibitors of human tyrosyl-DNA phosphodiesterase 1 (TDP1): qHTS in cells in absence of CPT. DT40 Tdp1-/- hTDP1 cells, no CPT, ATP luminescence, 48 h. actives 15% (n = 420,000). Potency, µM (highest dose often 46.2 µM), inactives show at the top dose activity change, negative = growth inhibition, most hits filed as inhibitors; further: potency means the concentration at half of the fitted maximal effect; nearly all actives have a fitted effect of over 55% in size
#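 A cellular qHTS used chicken DT40 cells lacking endogenous Tdp1 but carrying stably transfected human TDP1. Compounds were applied without camptothecin, and cell growth kinetics were judged by ATP-dependent luminescence after ≥48 hr.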
# IL-1B inflam inh: inflammasome signaling inhibition, IL-1 beta readout; activity change, % at 57.5 µM; THP-1 LPS/ATP IL-1B secretion, AlphaLISA, 16 h; stronger effect = lower value; actives 4.7% (n = 360,000); AID 743279; in the data active means activity change below about -50%; inconclusive means mostly about -30% to -49%
#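 THP-1 cells pretreated 1 hr with compounds (up to 57.5 uM final), then stimulated with LPS (250 ng/mL final) plus ATP (1.25 mM final); secreted IL-1B measured by AlphaLISA after 16 hr, decreased signal indicating inhibition.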
# Six1-Eya2 inh: Six1/Eya2 interaction inhibition; AlphaScreen GST-Six1/His-Eya2 binding, biochemical; stronger effect = lower value; activity change, % (no concentration beside the values); actives 0.56% (n = 360,000); in the data active means activity change below about -65%; inconclusive means mostly about -30% to -63%
#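 Compounds are tested against tagged Six1 and Eya2 proteins bridged by glutathione donor and nickel acceptor beads; after a one-hour incubation at 37 °C without light, AlphaScreen emission is recorded.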
# CtBP-E1A inh: CtBP/E1A binding inhibition. AlphaScreen GST-E1A/His-CtBP binding, 1536-well; stronger effect = lower value. activity change, % (no concentration beside the values). actives 0.49% (n = 340,000). AID 651724; in the data active means activity change below about -65%; inconclusive means mostly about -30% to -63%
#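 AlphaScreen with 125 nM GST-E1A and 125 nM His-CtBP (5X stocks) in Tris pH 8.0, 300 mM NaCl, BSA, Tween 20, TCEP. Compounds preincubated 2 h at 37 deg C, then glutathione donor/nickel acceptor beads added for 1 h at 37 deg C in dark.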
# TDP1 cell CPT: DT40-hTDP1 cell growth loss with CPT | chicken DT40 Tdp1-/-;hTDP1 cells + 20 nM CPT, ATP luminescence, 48 h | Potency, µM (top dose mostly 46.2 µM), for the others: top-dose activity change, negative = growth inhibition, actives largely listed as inhibitors | actives 12% (n = 420,000) | AID 686979; further: potency means the concentration at half of the fitted maximal effect; nearly all actives have a fitted effect of over 55% in size
#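 Cell growth measured by CellTiter-Glo luminescence after a minimum 48 h, 37 C compound exposure with 20 nM CPT in Tdp1-knockout DT40 cells stably expressing hTDP1, seeded 400/well; qHTS titration format.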
# * hit, by the source's call; ? = inconclusive; / = not tested or not shown; [ ] = dose if it differs, or a comment. This is a sample that favours compounds with a hit; in the whole collection about 18% have one here. Unless noted, the call rests on the fitted dose curve; in most records, active means well fitted curve in the direction sought with a large enough effect; inconclusive means small, poorly fitted or top-dose-only effect, or another doubt; inactive means no such curve, though single readings can be large; an effect the other way counts as inactive or inconclusive. On the % scale 0 is the no-effect control and ±100 the full control effect.
SMILES,TDP1 block,DT40 TDP1 no CPT,IL-1B inflam inh,Six1-Eya2 inh,CtBP-E1A inh,TDP1 cell CPT
COc1ccc(Nc2nc3c(S(=O)(=O)c4ccc(Br)cc4)nnn3c3ccsc23)c(OC)c1,0.0%,20.6µM*,/,/,/,16.4µM*
CCN(CC)c1nc(-c2ccccc2Cl)c2cc(Br)ccc2n1,/,?,/,/,/,-21.7%
Cc1cccnc1Sc1c([N+](=O)[O-])ncn1C,1.1%,1.6%,-11.3,2.6,2.1,-10.2%
Oc1ccc(CCNc2c3ccccc3nc3ccccc23)cc1O,/,1.46µM*,-99.3*,?,?,1.16µM*
O=C(CSc1nc2ncc(Br)cc2[nH]1)Nc1ccc2c(c1)OCO2,1.0%,?,-7.4,-17.8,-16.4,?
OC1(c2cccnc2)CCN(Cc2ccc3c(c2)CN(Cc2cccc(C(F)(F)F)c2)CCO3)CC1,/,25.9µM*,/,/,/,-21.9%[9.04 µM]
COc1ccccc1NS(=O)(=O)c1cc(C(=O)N2CCN(C/C=C/c3ccccc3)CC2)ccc1C,6.6%,?,-8.1,-11.9,6.1,?
N#Cc1cccc(NC(=O)CCNS(=O)(=O)c2ccc3c(c2)CCN3C(=O)C2CC2)c1,6.6%,?,/,/,/,?
O=C(Nc1ccccc1[N+](=O)[O-])OCC=Cc1ccccc1,/,?,-54.1*,?,-13.7,1.0%
O=C(COC(=O)/C=C/C(=O)N1CCN(c2ccccc2)CC1)NC(c1ccccc1)c1ccccc1,8.1%,?,-54.4*,-9.3,4.2,?
CCC(C(=O)O/N=C(\N)c1ccccc1)c1ccccc1 (stereo not given),0.0%,-25.9%,-7.9,48.6,58.9,-14.8%
O=C(c1cc(Cl)cc(Cl)c1)N1CCC2CC1c1cc(-c3ccc4c(c3)OCO4)ccc12 (stereo not given),/,?,24.9,-16.6,1.9,?
COc1ccccc1CCNC(=O)C1CCN(c2nnc(-n3cccc3CNc3ccc(C)cc3)s2)CC1,0.0%,23.1µM*,/,/,/,18.4µM*
CC1=Nc2ccccc2/C1=C\c1sc(Nc2ccc(C)cc2)nc1O,0.0%,0.92µM*,-52.9*,-19.8,-14.0,0.581µM*
Cc1ccc(NCc2cccn2-c2nnc(N3CCC(C(=O)NCc4ccccc4C)CC3)s2)cc1,2.0%,16.4µM*,/,/,/,?
COc1ccc(S(=O)(=O)c2cnc3cc(OC)c(OC)cc3c2N2CCCC(C)C2)cc1 (stereo not given),7.8%,?,/,/,/,?
Cc1ccc(C(=O)Nc2nc(=O)n(C(=O)c3ccccc3C)s2)cc1,1.5%,13µM*,-65.0*,-1.9,-1.0,11.6µM*
COc1ccc(NC2c3ccccc3C(=O)N2c2ccccn2)cc1 (stereo not given),0.0%,7.4%,0.0,4.4,2.6,6.3%
COc1cc(OC)nc(Nc2nc(C(N)Cc3ccc(C(F)(F)F)cc3)cs2)n1 (stereo not given),/,?,-111.5*,-5.9,-10.0,?
CCn1c2c(c(=N)c3c1CCC3)CCCC2,/,9.2µM*,39.9,-2.8,2.2,?
CCC(C)(C)c1nnc(NC(=O)C2CCN(C(=O)c3ccco3)CC2)s1,/,?,24.7,2.8,-0.8,20.6µM*
COCCCN=Cc1c(C)[nH]n(-c2ccc(Br)c(C)c2)c1=O,-5.3%,?,8.6,2.7,-0.6,?
CC1CCCCC1NCc1cccc([N+](=O)[O-])c1 (stereo not given),-12.7%,5.4%,?,-1.5,-1.0,?
COC(=O)C1=C(C)NC(C)=C(C(=O)OC)C1c1ccc(-c2cccc(Cl)c2Cl)o1,2.6%,?,?,11.8,19.6,?
CC(=O)OC(C[N+]1(C)CCCCCC1)c1ccccc1 (stereo not given),/,1.7%,-5.2,6.7,/,0.3%
O=C(C(O)c1ccc(Br)cc1)N1CCC(Nc2ccc3[nH]ncc3c2)CC1 (stereo not given),/,-25.7%,-29.1,-2.2,?,-26.4%
COc1ccc(CN2CCC(C(=O)N3CCCC(C)C3)CC2)cc1OC (stereo not given),0.0%,10.5%,12.2,3.0,1.6,-0.4%
O=C(CNS(=O)(=O)c1ccc(Cl)cc1)N1CCN(c2ccc(F)cc2)CC1,2.8%,?,-7.5,1.0,2.5,?
Cc1cc(C[n+]2ccccc2)c2nsnc2c1,-0.5%,22.4µM*,-3.8,1.8,9.6,?
CCC(C)NC(=O)CSc1nc2n[nH]c(C)c2c(=N)n1-c1ccc(C)c(Cl)c1 (stereo not given),0.9%,1.64µM*,/,/,/,3.26µM*

# High-throughput results as filed in PubChem BioAssay.
